# Source: PubChem
# sPLA2-III inh – Inhibits HGIII-sPLA2 liposome hydrolysis, primary screen; QFRET BODIPY PC-A2 liposome hydrolysis, fluorescence; inhibition, % at 12.2 µM; 370,000 tested, 0.56% active; AID 743126;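 active means inhibition above mean plus 3 SD of compounds lying within the high and low control bounds, cut at about 19% in these data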;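 further: 0% = median of test compound wells and 100% = no enzyme DMSO wells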
# Target sequence (Q9NZ20 whole entry, looked up): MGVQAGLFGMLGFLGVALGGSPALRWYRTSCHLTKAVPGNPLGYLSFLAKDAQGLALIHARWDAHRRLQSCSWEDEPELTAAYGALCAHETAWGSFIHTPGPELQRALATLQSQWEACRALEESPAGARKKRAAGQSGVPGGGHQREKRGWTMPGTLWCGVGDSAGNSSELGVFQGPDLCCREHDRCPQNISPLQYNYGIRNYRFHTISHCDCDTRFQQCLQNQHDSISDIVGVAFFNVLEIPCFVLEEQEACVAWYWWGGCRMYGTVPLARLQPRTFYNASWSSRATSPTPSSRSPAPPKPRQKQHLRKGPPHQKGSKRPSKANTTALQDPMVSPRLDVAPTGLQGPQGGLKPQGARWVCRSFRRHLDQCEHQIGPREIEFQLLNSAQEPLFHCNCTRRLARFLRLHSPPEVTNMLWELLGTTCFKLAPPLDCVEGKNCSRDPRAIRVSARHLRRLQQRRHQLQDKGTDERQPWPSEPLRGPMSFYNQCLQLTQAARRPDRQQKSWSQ
# SUMO Mot1 rescue – inhibitors of SUMOylation pathway: yeast Mot1-301 growth rescue | S. cerevisiae Mot1-301 growth rescue, ATP luminescence, 38.5C; percent above DMSO median, 100 means doubled | growth rescue, % at 18.8 µM | 320,000 tested, 1% active;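 active means every valid replicate shows activation above 250% relative to neutral control wells; inactive means the rest, any valid replicate at or below 250%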;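 further: OY570 slx delta 5 strain wells were the positive control but not used for scaling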
# SKN-1 block – C. elegans SKN-1 inhibition; inhibition, % at 21.8 µM; C. elegans VP596 Pgst-4::GFP/RFP ratio, acrylamide-induced, 24 h; 360,000 tested, 0.49% active; AID 624304;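 active means interference check ratio from 0.5 to 1.5 plus GFP to RFP signal ratio inhibition reaching or exceeding a fixed threshold, cut at about 30% in these data, passing the limit was not always enough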
# Efflux pump mplx – antifungal efflux pump inhibition, Nile Red retention; S. cerevisiae Candida pump triplex; AID 485275; inhibition, % at 10 µM; 330,000 tested, 0.44% active;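 active means plate passing quality check with inhibition over a set limit, or well fluorescence over plate mean plus 4 SD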;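 further: Nile Red retained in pooled yeast measured as flow cytometry median fluorescence; 0% = buffer negative control and 100% = Enniatin B positive control; higher means more Nile Red kept so more efflux inhibition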
# sPLA2 confirm – human GIII-sPLA2 inhibition, confirmation | shares compounds with sPLA2-III inh | recombinant hGIII-sPLA2, BODIPY PC-A2 QFRET fluorescence | inhibition, % at 12.2 µM | 2,000 tested, 34% active | AID 743280;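 active means mean inhibition across triplicates above the hit cutoff set in the earlier primary screen, cut at about 19% in these data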;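 further: 0% = enzyme with DMSO and 100% = DMSO wells lacking enzyme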
# BODIPY interf – 535nm fluorescence interference, HGIII-sPLA2 counter-screen; shares compounds with sPLA2-III inh; BODIPY FL product fluorescence interference, QFRET; inhibition, % at 12.2 µM; 2,000 tested, 8.5% active; AID 743282;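 active means average inhibition above the solvent-only control mean plus 3 SD, cut at about 6% in these data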;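 further: 0% = DMSO with substrate plus product and 100% = DMSO with substrate alone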
# BODIPY interf DR – 535nm optical interference dose response, HGIII-sPLA2 counter-screen; shares compounds with sPLA2-III inh; BODIPY FL product fluorescence interference, cell-free; IC50, µM; 240 tested, under 10 active;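 active means IC50 at or below 10 µM; inactive means IC50 above 10 µM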
# The depositor's hits bear a star; . = no result shown. Most compounds without a hit are left out; they make up all but 2.2% or so of the library.
SMILES,sPLA2-III inh,SUMO Mot1 rescue,SKN-1 block,Efflux pump mplx,sPLA2 confirm,BODIPY interf,others
CCOC(=O)Cn1c(=O)c2c(nc(N3CCCCC3)n2C)n(C)c1=O,20*,.,1,0,-3,-6,
O=C(Nc1ccc(C(F)(F)F)cc1)C1(c2ccccc2)CC1,25*,-10,1,-1,4,-11,
Cn1cc(S(=O)(=O)N2CCOCC2)cc1C(=O)NCc1ccccc1Cl,0,-3,-10,0,.,.,
Cc1ccc(NC(=O)COc2ncnc3ccccc23)cc1S(=O)(=O)N1CCOCC1,-5,-17,2,0,.,.,
C[C@@H]1ON(C)[C@H]2C[C@H]3c4[nH]c5c(-c6ccc(F)cc6)cccc5c4CCN3C(=O)[C@@H]12,-11,.,.,.,.,.,
CC(CSc1nnnn1-c1ccccc1)Cn1c(N2CCCC2)nc2c1c(=O)[nH]c(=O)n2C (configuration not stated),21*,-1,6,0,0,-21,
CCc1ccccc1NC(=O)COc1cccc(-n2cnnn2)c1,3,-8,-4,0,.,.,
O=C(c1cc([N+](=O)[O-])ccc1Cl)N1c2ccccc2Sc2ccccc21,-1,-16,29,0,.,.,
O=[N+]([O-])c1ccccc1S(=O)(=O)N1CCN(C2CCN(Cc3ccccc3)CC2)CC1,0,86,11,0,.,.,
CN1CCc2c(sc3c2c(=O)n(-c2cccc(Cl)c2)c2nncn32)C1,2,-2,-9,0,.,.,
CC(C)C[C@H]1CN(CCCC[C@@H]2CNC(=O)C(=O)N2Cc2ccccc2)C(=O)C(=O)N1Cc1ccccc1,-7,.,-3,.,.,.,
CC(C)(C)NC(=O)N1CCC(CO)(Cc2ccccc2Cl)CC1,1,-1,-3,0,.,.,
O=C(/C=C/c1ccccc1)c1ccccc1,6,-5,-22,0,.,.,
CC(C)CC(N)c1csc(NC(=O)Nc2ccccc2C(C)C)n1 (configuration not stated),22*,.,-9,.,3,-21,
COc1ccc(N2CCN(C(=O)COC(=O)c3ccc(C)o3)CC2)cc1,2,19,6,0,.,.,
CC1(C)CC2C1CCC1(O)CC2(C)CCC1N(O)c1ccc(C(=O)NCCO)cn1 (configuration not stated),21*,-21,18,0,24*,-7,
O=C(NC(=S)Nc1cccc(NC(=S)NC(=O)c2ccccc2)c1)c1ccccc1,2,.,5,.,.,.,
NC(=S)NNC(=O)C12CC3CC(CC(C3)C1)C2,21*,-9,2,0,9,0,
CC(C)Oc1ccc(CSC(=N)N)cc1,29*,.,7,0,-4,-8,
CCOc1cccc(Cc2c[nH]c(=O)[nH]c2=O)c1,4,.,19,.,.,.,
CCc1c(C)sc(NC(=O)c2cccs2)c1C#N,20*,12,23,0,25*,-3,
COc1ccc(CNC2CCC23CCC(C)CC3)cc1 (configuration not stated),6,.,.,.,.,.,
COc1cc(OC)nc(NC(=O)C(C)C)n1,20*,9,-13,0,3,0,
CCNC(=S)NNc1nnc(-c2ccccc2)c(-c2ccccc2)n1,24*,9,10,0,50*,0,BODIPY interf DR=>122
CSCc1cc(N(C)C)nc(SCc2ccc(Cl)c(Cl)c2)n1,21*,13,19,0,-15,-14,
Cn1c(-c2cccc3ccccc23)n[nH]c1=S,20*,2,6,0,5,-4,
CCCC[C@H](C(=O)N(C)c1ccccc1)[C@@H](O)c1ccc(C(C)=O)cc1,-6,.,.,.,.,.,
Cc1ccc(NC(=O)C[n+]2cc(-c3ccccc3)n3c2CCC3)cc1,8,-10,1,0,.,.,
O=C(NNC(=S)Nc1ccccc1)c1ccc2ncccc2c1,24*,-21,1,0,30*,-3,BODIPY interf DR=>122
